Test systems include DU-145 prostate; K-562 leukemia; MALME-3M melanoma; MDA-MB-231 breast; RXF 393 renal; SF-268 CNS; SF-295 CNS; SF-539 CNS; UACC-257 melanoma; M14 melanoma; HCT-15 colon; HT29 colon; SNB-75 CNS; SNB-19 CNS; U251 CNS; PC-3 prostate; SK-MEL-5 melanoma; UACC-62 melanoma; LOX IMVI melanoma; SK-MEL-28 melanoma.
Common to all, as to assay: NCI-60 one-dose screen, 48 h (100 = growth as untreated, 0 = no growth, -100 = all killed)
Common to all, as to details: 10 µM unless noted

Molecules are shown by their SMILES. Compounds without any hit were thinned out: in the full panel of roughly 83,000, 20% have a hit.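 96-well plates, one dose, 48 hours. Percent growth reported; active if below 10.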 Values without a mark were called inactive. Calls of active or inactive are those of the source.

Data on eight compounds can be found in PubChem BioAssay (NCI).

As to `COc1ccc(COc2cc3oc(=O)c4cc(C(C)O)ccc4c3cc2OC)cc1` (stereo not given), the growth in the test on DU-145 prostate was 94.9%; with K-562 leukemia it was 20.1%; in the test on MALME-3M melanoma it was 66.8%; in the test on MDA-MB-231 breast, 67.2%; in the test on RXF 393 renal, 47.8%; with SF-268 CNS it was 55.8%. Also, the growth in the test on SF-295 CNS was 49%; with SF-539 CNS, 60.7%; in the test with UACC-257 melanoma, 42.8%; with M14 melanoma it was 57.6%; in the test on HCT-15 colon, 36.6%; in the test with HT29 colon, 30.1%. The growth was 13.7% in the test with SNB-75 CNS; 31.9% in the test with SNB-19 CNS; 46.5% in the test on U251 CNS; 53% in the test on PC-3 prostate; 56.3% in the test with SK-MEL-5 melanoma; 50.4% in the test on UACC-62 melanoma. Moreover, the growth in the test with LOX IMVI melanoma is 76.3%; with SK-MEL-28 melanoma it was 56.3%.
Turning to `CC/C=C\C[C@H]1C/C=C2/C(=O)C=C[C@@H]2C/C=C\CCCC(=O)O1`, the growth is -10.9% (active) in the test on DU-145 prostate; 1.56% (active) with K-562 leukemia; -15.3% (active) in the test on MALME-3M melanoma; 1.26% (active) in the test on MDA-MB-231 breast; -57.1% (active) with RXF 393 renal; -0.852% (active) with SF-268 CNS. Further, the growth is -19.8% (active) in the test on SF-295 CNS; 5.18% (active) in the test with SF-539 CNS; -12.7% (active) in the test on UACC-257 melanoma; -17.4% (active) in the test with M14 melanoma; -33.8% (active) in the test with HCT-15 colon; -29.2% (active) in the test on HT29 colon. In addition, the growth in the test with SNB-75 CNS is 47%; in the test with SNB-19 CNS, 12.6%; with U251 CNS it was -80.9% (active); with PC-3 prostate, -42.6% (active); with SK-MEL-5 melanoma it was -88.4% (active); in the test with UACC-62 melanoma, -57.6% (active). Further, the growth in the test with LOX IMVI melanoma was -76.1% (active); with SK-MEL-28 melanoma, -28.6% (active).
With `COc1cc(NCCCN)c2ncccc2c1`, the growth is 109% in the test on DU-145 prostate; 89.9% with K-562 leukemia; 109% in the test with MALME-3M melanoma; 87.5% with MDA-MB-231 breast; 93.6% in the test on RXF 393 renal; 90.7% in the test with SF-268 CNS. Also, the growth with SF-295 CNS was 67.8%; in the test on SF-539 CNS, 88.4%; with UACC-257 melanoma, 93.7%; in the test with M14 melanoma, 75.9%; in the test on HCT-15 colon, 100%; in the test on HT29 colon, 75.6%. The growth in the test on SNB-75 CNS is 87.5%; in the test with SNB-19 CNS, 87.5%; with U251 CNS, 83.2%; with PC-3 prostate, 82.2%; in the test on SK-MEL-5 melanoma, 81.5%; with UACC-62 melanoma, 86.8%. Moreover, the growth was 61.8% in the test on LOX IMVI melanoma and 83.4% with SK-MEL-28 melanoma.
For `Cc1cc(C(O)CN(C)C)cc2c1ccc1cc(C(C)C)ccc12` (stereo not given), the growth in the test on DU-145 prostate is 55.7%; with K-562 leukemia it was -20.2% (active); with MALME-3M melanoma, -77.3% (active); in the test on MDA-MB-231 breast, -35.1% (active); in the test on RXF 393 renal it was -47.8% (active); in the test with SF-268 CNS, 62.2%. Further, the growth is -66.1% (active) with SF-295 CNS; 71.5% in the test with SF-539 CNS; -74.4% (active) in the test with UACC-257 melanoma; -100% (active) with M14 melanoma; -38.7% (active) in the test with HCT-15 colon; -65.1% (active) in the test with HT29 colon. For the same compound, the growth with SNB-75 CNS is -63.5% (active); in the test with SNB-19 CNS, 59%; in the test on U251 CNS it was -48.8% (active); in the test on PC-3 prostate, 48.6%; in the test on SK-MEL-5 melanoma, -93.1% (active); in the test on UACC-62 melanoma, -81.2% (active). For the same compound, the growth in the test on LOX IMVI melanoma and in the test with SK-MEL-28 melanoma was -100% (active) in each case.
Regarding `CO[C@@H](C(=O)N1Cc2[nH]nc(NC(=O)c3ccc(N4CCN(C)CC4)cc3)c2C1)c1ccccc1`, the growth in the test on DU-145 prostate is 17.6%; in the test on K-562 leukemia it was 6.59% (active); with MALME-3M melanoma it was 48.6%; in the test on MDA-MB-231 breast, 9.92% (active); in the test with RXF 393 renal, -36.4% (active); in the test on SF-268 CNS, 1.17% (active). The growth in the test with SF-295 CNS was 31.7%; in the test with SF-539 CNS, -4.34% (active); in the test on UACC-257 melanoma, 14.2%; in the test with M14 melanoma it was 35.8%; with HCT-15 colon it was 74.2%; with HT29 colon it was -34.7% (active). The growth with SNB-75 CNS was -85.5% (active); in the test on SNB-19 CNS, 28.3%; with U251 CNS, 16%; in the test with PC-3 prostate, 26.5%; in the test with SK-MEL-5 melanoma, -20.5% (active); in the test with UACC-62 melanoma, 30.6%. Further, the growth is -89% (active) in the test on LOX IMVI melanoma and 45.5% in the test with SK-MEL-28 melanoma.
`CCCCn1c(C)nc2cc(Nc3nc(N4CCCCC4)nc4nc[nH]c34)ccc21`: the growth in the test with DU-145 prostate was 60.2%; in the test with K-562 leukemia, 28.7%; with MALME-3M melanoma it was 61.5%; in the test with MDA-MB-231 breast, 39.2%; in the test with RXF 393 renal, 22.1%; in the test with SF-268 CNS it was 60.4%. In addition, the growth was 47.1% in the test on SF-295 CNS; 71.2% with SF-539 CNS; 62.1% with UACC-257 melanoma; 32.8% in the test on M14 melanoma; 52.9% in the test on HCT-15 colon; 59.8% with HT29 colon. Besides, the growth was 11.4% in the test with SNB-75 CNS; 73.3% with SNB-19 CNS; 58.5% in the test on U251 CNS; 25.7% with PC-3 prostate; -31.7% (active) in the test with SK-MEL-5 melanoma; 45.4% with UACC-62 melanoma. Moreover, the growth in the test with LOX IMVI melanoma is 33.7%; with SK-MEL-28 melanoma it was 76%.
For `Cc1nc(N)sc1-c1ccnc(Nc2ccc(N3CCOCC3)cc2)n1`, the growth in the test with DU-145 prostate was 33.2%; in the test with K-562 leukemia it was 59.1%; with MALME-3M melanoma, 47.8%; with MDA-MB-231 breast it was 29.5%; with RXF 393 renal it was 18.3%; in the test with SF-268 CNS it was 28.5%. The growth in the test on SF-295 CNS was 25.3%; with SF-539 CNS, 25.6%; in the test on UACC-257 melanoma, 71.9%; in the test with M14 melanoma, 36.8%; in the test with HCT-15 colon, 44.7%; with HT29 colon it was 25.5%. The growth is -11% (active) in the test with SNB-75 CNS; 29.9% in the test on SNB-19 CNS; 27.9% with U251 CNS; 38.3% in the test with PC-3 prostate; 70.8% in the test on SK-MEL-5 melanoma; 41.6% in the test with UACC-62 melanoma. Also, the growth in the test with LOX IMVI melanoma was 29.6%; in the test with SK-MEL-28 melanoma it was 61.5%.
With `CN[C@@H]1C[C@H]2O[C@@](C)([C@@H]1OC)n1c3ccccc3c3c4c(c5c6ccccc6n2c5c31)C(=O)N[C@H]4O`, the growth is 3.62% (active) in the test on DU-145 prostate; -15.6% (active) in the test on K-562 leukemia; -81.2% (active) in the test with MALME-3M melanoma; -48.5% (active) in the test on MDA-MB-231 breast; -94.3% (active) with RXF 393 renal; -66.5% (active) with SF-268 CNS. Besides, the growth in the test with SF-295 CNS was -75.8% (active); with SF-539 CNS, -88.4% (active); in the test with UACC-257 melanoma, -88.4% (active); in the test with M14 melanoma, -56.6% (active); with HCT-15 colon it was -16.8% (active); in the test with HT29 colon it was -16.7% (active). For the same compound, the growth was -98.9% (active) in the test on SNB-75 CNS; -34.4% (active) in the test with SNB-19 CNS; -85.3% (active) with U251 CNS; 4.43% (active) in the test with PC-3 prostate; -98.9% (active) with SK-MEL-5 melanoma; -63.1% (active) with UACC-62 melanoma. In addition, the results for the growth in the test with LOX IMVI melanoma and with SK-MEL-28 melanoma were -85.5% (active) and -61.3% (active), respectively.
